Pf Dd2 inh: Plasmodium falciparum Dd2 growth inhibition; Potency, µM (highest dose often 28.9 µM), for inactives: top-dose activity, negative = inhibition, usual class: inhibitors; 120,000 compounds, 4.3% hits; P. falciparum Dd2 growth, SYBR Green, 72 h; active = well fitted inhibition curve with a large enough effect;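 note: plate controls were DMSO vehicle for no effect and reference drug for full effect; nearly all actives have a fitted effect of over 65% in size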
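Readout: SYBR Green fluorescence, 485 nm excitation, 535 nm emission, after ~16 h lysis at 37C. Before that, Dd2-infected red cells (2.5% hematocrit) grew 72 h with compound, 29 uM top final concentration.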
* marks the source's active call; other numbers are inactive results; [ ] = another dose, or the depositor's remark. Only a selection was taken, and hits are over-represented in it overall. Potency is the fitted concentration of half-maximal effect.

C=CCN(C)C(=O)C[C@@H]1c2nc(NC(=O)c3ccco3)sc2C[C@@H]2[C@](C)(CO)[C@H](O)CC[C@]21C was read as Pf Dd2 inh inactive.
`COc1ccc(C2C=C(c3ccccc3)Nc3nc(NC(=O)/C=C/c4ccccc4Cl)nn32)cc1` (centres undefined) gave Pf Dd2 inh 7.08µM*.
`Cc1cc(C)n(-c2nc3ccccc3nc2Nc2ccc(C(C)C)cc2)n1` gave Pf Dd2 inh -10.2%.
O=C(N[C@@H]1COCC[C@@H]1OCc1ccccc1)c1nc2ncccc2[nH]1 was read as Pf Dd2 inh -10.2%.
`Cc1noc(C2CC3(CCN(C(=O)Cn4c(=O)oc5ccccc54)CC3)CN2C)n1` (centres undefined) gave Pf Dd2 inh -29.3%.
CCCS(=O)(=O)c1c(S(=O)(=O)CCC)c2cc(C(C)(C)C)ccn2c1C(=O)c1ccccc1 was read as Pf Dd2 inh 2.51µM*.
For COCCN(C)C[C@@H]1CN(C(=O)c2ccc(-c3ccc(C)o3)cc2)C[C@@H]1CO the results were Pf Dd2 inh -8.9%.
COCCCn1c(C)cc(C(=O)N2CC(COC)C3(CCNCC3)C2)c1C (centres undefined) was read as Pf Dd2 inh 34.2%.
O=C1NCc2ccccc2CC12CCCN2C/C=C/c1ccccc1 (centres undefined) was read as Pf Dd2 inh -25.3%.
`COc1ccc(NS(=O)(=O)c2cc3c(cc2C)NC(=O)CO3)c(OC)c1` gave Pf Dd2 inh 4.0%.
Screening Cc1cccc(NC(=O)N2CC3CN(C)CC(C2)O3)c1 returned Pf Dd2 inh -9.8%.
Screening O=S(=O)(Nc1nc2n(n1)C(c1ccc(F)cc1)C=C(c1ccc(Cl)cc1)N2)c1ccccc1 (centres undefined) returned Pf Dd2 inh 11.3%.
O=C(NCc1ccc(F)cc1)N1CCCC(Cc2nncn2-c2ccccc2)C1 (centres undefined) was read as Pf Dd2 inh inactive.
Screening CCNC(=O)N(C1CC1)C1CCOC2(CCN(C(=O)c3ccn(CC)n3)CC2)C1 (centres undefined) returned Pf Dd2 inh 31.8%.
Screening CCc1ccccc1NC(=O)CSc1nc(-c2ccccc2OC)nc2c1Cc1c(CO)cnc(C)c1O2 returned Pf Dd2 inh -12.4%.
Screening O=C(C1CCC1)N1CCC2(CC1)CC(N(Cc1ccc(F)cc1)C1CC1)CCO2 (centres undefined) returned Pf Dd2 inh inactive.
CCCCN(C)CCCNC(=O)C1CCN(c2nc3ccc(CC)cc3s2)CC1 was read as Pf Dd2 inh 11.2µM*.
Cc1ccccc1CN1CC[C@H](c2nnc(-c3cncn3C)o2)C1 was read as Pf Dd2 inh -0.3%[44.1 µM].
Screening COc1ccccc1CCNC(=O)C1CCN(c2nnc(-n3cccc3CNc3ccc(C)cc3)s2)CC1 returned Pf Dd2 inh -9.5%.
For Cc1noc(-c2cn(C3CCN(C(=O)c4ccccc4)C3)nn2)n1 (centres undefined) the results were Pf Dd2 inh 12.1%.
`COc1cccc(-c2nnnn2[C@H]2CO[C@H]3[C@@H]2OC[C@@H]3NS(=O)(=O)Cc2ccccc2)c1` gave Pf Dd2 inh -9.3%.
For CCc1ccccc1NC(=O)Cn1c(-c2ccc(F)cc2)nc(C)c(CCO)c1=O the results were Pf Dd2 inh -10.8%.
`CCOC(=O)C1(Cc2ccccc2F)CCCN(C(=O)c2c(C)nc3sccn23)C1` (centres undefined) gave Pf Dd2 inh -27.0%.
For CCOc1ccc(C2c3c(oc4ccc(C)cc4c3=O)C(=O)N2CCCN(C)C)cc1OC (centres undefined) the results were Pf Dd2 inh -17.9%.
Screening CCc1ccc(C(=O)c2cnc3ccc(F)cc3c2S(=O)(=O)c2ccccc2)cc1 returned Pf Dd2 inh 11.2µM*.
Screening O=C(CCC1N=C2c3ccccc3N=C(SCC(=O)Nc3ccccc3F)N2C1=O)NCc1cccs1 (centres undefined) returned Pf Dd2 inh -26.5%.
Screening CCN(CC)C(=O)c1ccc(Nc2nnc(-c3ccc(C)c(S(=O)(=O)NC)c3)c3ccccc23)cc1 returned Pf Dd2 inh 3.16µM*.
For Cc1cc(Cl)ccc1-c1cccc(C=O)c1 the results were Pf Dd2 inh 9.1%[44.1 µM].
CCCn1cc(-c2ccncc2)cc1C(=O)N1CCN(C)CC1 was read as Pf Dd2 inh inactive.
O=C(Nc1ccc(C(F)(F)F)cc1)N1CCC2(CC1)C(=O)NCN2Cc1ccc(Cl)cc1 was read as Pf Dd2 inh -5.0%.
`O=C(CCNC(=O)c1cnccn1)NC1CCCc2c1[nH]c1ccc(F)cc21` (centres undefined) gave Pf Dd2 inh -9.1%.
`COc1ccc(C2C(C(=O)Nc3ccc(Cl)cc3)=C(C)Nc3nc(SCc4cccc(C)c4)nn32)cc1OC` (centres undefined) gave Pf Dd2 inh 8.1%.
Screening Cc1cccc(C(=O)NCc2nnc3cc(-c4nc(C(C)C)no4)ccn23)c1 returned Pf Dd2 inh 10µM*.
For Cc1ccc(-c2ccc3nnc(CNC(=O)c4ccccc4C)n3n2)cc1C the results were Pf Dd2 inh 2.4%.
`CC(C)C1CNC(Cc2ccccc2)CN1C(=O)OC(C)(C)C` (centres undefined) gave Pf Dd2 inh 8.91µM*.
`CC(=O)N1CC[C@H](c2nc3cc(C)ccc3o2)C1` gave Pf Dd2 inh -2.2%[44.1 µM].
`O=C(NC[C@H]1OC[C@@H](N(Cc2ncc[nH]2)Cc2ncc[nH]2)[C@@H]1O)c1ccccc1` gave Pf Dd2 inh -20.0%[44.1 µM].
Screening Cc1ccc(-c2[nH]c3ccccc3c2SCCNC(=O)c2ccc(S(=O)(=O)N(C)C)cc2)cc1 returned Pf Dd2 inh 8.91µM*.
`CC(C)NC(=O)N[C@H]1CCN2C(=O)c3cc(-c4ccc5c(c4)OCO5)ccc3NC(=O)[C@@H]2C1` gave Pf Dd2 inh inactive.
CC(=O)NC1(C)CCCN(Cc2cccc(-c3ccccc3)c2)C1 (centres undefined) was read as Pf Dd2 inh 8.91µM*.
`COc1ccccc1C(=O)NC1CCN(c2cc(-c3ccccc3)[nH]n2)C1` (centres undefined) gave Pf Dd2 inh inactive.
Screening CN(C1CCc2nn(C)c(=O)n2CC1)S(=O)(=O)c1ccc(Cl)s1 (centres undefined) returned Pf Dd2 inh 14.6%.
Screening CC(=O)N1CCN(C(=O)C[C@@H]2c3nc(-c4ccsc4)sc3C[C@@H]3[C@](C)(CO)[C@H](O)CC[C@]32C)CC1 returned Pf Dd2 inh -49.0%.
`CS(=O)(=O)c1ccc(OCC2(CNC(=O)c3ccc(C#N)cc3)C[C@@H](O)[C@@H](O)C2)cc1` (some centres undefined) gave Pf Dd2 inh inactive.
`COc1ccccc1-c1[nH]nc2ncc(-c3ccccc3F)nc12` gave Pf Dd2 inh -21.7%[44.1 µM].
For Cc1ccccc1NC(=O)CSc1nc2ccc(NC(=O)c3ccccc3)cc2s1 the results were Pf Dd2 inh 14.1%.
CN1CCCCCCN(C(=O)c2ccnn2C)[C@H]2CCC[C@H]2C1=O was read as Pf Dd2 inh 2.1%.
`CC(=O)N1CCC(N2C[C@@H]3OCC(=O)N(Cc4ccccc4)[C@@H]3C2)CC1` gave Pf Dd2 inh -13.7%[44.1 µM].
`CC(C)(O)C#Cc1ccc(CN2CC[C@@H](c3ccc(F)cc3)[C@H](O)C2)s1` gave Pf Dd2 inh inactive.
For CCc1ccc(NC(=O)C(=O)NCC(c2cccnc2)N2CCN(C)CC2)cc1 (centres undefined) the results were Pf Dd2 inh -15.9%.

Screening data as filed in PubChem BioAssay.
